Screens deposited in PubChem by National Center for Advancing Translational Sciences (NCATS).
Most compounds without a hit are left out; they make up all but 19% or so of the library.
HT1080 IDH1KD tx: toxicity to HT-1080 IDH1 knockdown cells (counter line); HT-1080 IDH1 knockdown viability, ATP luminescence, 48 h; Potency, µM (top dose mostly 46.1 µM), most hits filed as cytotoxic; 360,000 compounds, 2% hits; AID 686971
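HT-1080-IDH1KD cells (IDH1 knocked down), 750/well in RPMI with 5% FBS, treated with compound 48 h at 37 degrees C. Viability by CellTiter-Glo luminescence, normalised to DMSO and no-cell wells; concentration-response curves classed.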
HT1080-NT tox: kills 2HG-producing HT-1080-NT fibrosarcoma cells; AID 686970; 360,000 compounds, 1.6% hits; HT-1080-NT fibrosarcoma viability, CellTiter-Glo ATP luminescence, 48 h; Potency, µM (titrated, usually from 46.1 µM), most hits filed as cytotoxic;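 note: NT is the 2HG producing partner of a matched IDH1 knockdown line; nearly all actives have a fitted effect of over 55% in size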
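Viability by CellTiter-Glo luminescence after 48 h compound exposure at 37C of HT-1080-NT cells (750/well, RPMI, 5% FBS). % activity scaled between DMSO wells and medium-only wells, then curve-fitted and categorized by curve class.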
DT40 TDP1 CPT: DT40-hTDP1 cell growth loss with CPT; chicken DT40 Tdp1-/-;hTDP1 cells + 20 nM CPT, ATP luminescence, 48 h; Potency, µM (highest dose often 46.2 µM), usual class: inhibitors; 420,000 compounds, 12% hits; AID 686979; note: nearly all actives have a fitted effect of over 55% in size
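Cell growth measured by CellTiter-Glo luminescence after a minimum 48 h, 37 C compound exposure with 20 nM CPT in Tdp1-knockout DT40 cells stably expressing hTDP1, seeded 400/well; qHTS titration format.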
IL-1B inflam inh: inflammasome signaling inhibition, IL-1 beta readout | THP-1 LPS/ATP IL-1B secretion, AlphaLISA, 16 h; hits give low values | activity change, % at 57.5 µM | 360,000 compounds, 4.7% hits | AID 743279; in the data active = activity change below about -50%; inconclusive = mostly about -30% to -49%
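THP-1 cells pretreated 1 hr with compounds (up to 57.5 uM final), then stimulated with LPS (250 ng/mL final) plus ATP (1.25 mM final); secreted IL-1B measured by AlphaLISA after 16 hr, decreased signal indicating inhibition.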
uPA surface inh: inhibitors of cell surface uPA generation; cell surface uPA generation assay, qHTS; Potency, µM (top dose mostly 38.3 µM), hits mostly inhibitors; 330,000 compounds, 0.31% hits; AID 540303; active = well fitted inhibition curve with a large enough effect; inconclusive = small, poorly fitted or top-dose-only effect; inactive = no such curve, though single readings can be large or run the other way; tested in mouse RAW 264.7 cells; note: nearly all actives have a fitted effect of over 55% in size
DT40 TDP1 no CPT: qHTS for Inhibitors of human tyrosyl-DNA phosphodiesterase 1 (TDP1): qHTS in cells in absence of CPT | DT40 Tdp1-/- hTDP1 cells, no CPT, ATP luminescence, 48 h | Potency, µM (top dose mostly 46.2 µM), hits mostly inhibitors | 420,000 compounds, 15% hits | AID 686978, 2013; note: nearly all actives have a fitted effect of over 55% in size
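Camptothecin absent (DMSO only). Human TDP1-complemented DT40 knockout cells, 400 cells/well, 37 °C for minimum 48 hr; ATP measured via CellTiter-Glo, 30 min dark incubation, luminescence.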
Numbers stand for hits; - = inactive; ? = inconclusive; . = no result shown; [ ] = remark or other dose. Unless noted, calls come from the whole dose curve; as a rule, active = well fitted curve in the direction sought with a large enough effect; inconclusive = small, poorly fitted or top-dose-only effect, or another doubt; inactive = no such curve, though single readings can be large; an effect the other way counts as inactive or inconclusive.

SMILES | HT1080 IDH1KD tx | HT1080-NT tox | DT40 TDP1 CPT | IL-1B inflam inh | uPA surface inh | DT40 TDP1 no CPT
COC(=O)C1=C(c2cccc(OC)c2OC)C[C@@H]2CC[C@H]1N2C(=O)N1CCOCC1 | - | - | - | - | - | -
CC(=O)OC1CCC2(/C=N/O)C(=CCC3C4CCC(=O)C4(C)CCC32)C1 (stereo not given) | - | - | - | - | - | ?
C[C@H]1C/C=C/[C@H]2[C@H](O)[C@H](C)[C@@](C)(O)[C@H]3[C@H](Cc4ccccc4)NC(=O)[C@]32[C@H](O)/C=C/[C@](C)(O)C1 | ? | - | 3.7µM | - | ? | 8.2µM
O=C1NC(=O)N(CCc2ccc(F)cc2)C(=O)/C1=C\C=C\c1ccccc1 | - | - | 2.3µM | - | - | 3.7µM
C[C@]12CC[C@H](O)C[C@H]1CC[C@@H]1[C@@H]2CC[C@]2(C)[C@@H](C3=CC(=O)OC3)CC[C@]12O | 0.259µM | 0.517µM | ? | ? | - | 11.6µM
CCOP(=O)(OCC)c1nc(-c2ccccc2)oc1NCc1ccccc1 | - | - | ? | - | - | ?
O=C1/C(=C\c2ccc(Cl)c(Cl)c2)N2CCC1CC2 | - | - | - | -79.3 | - | ?
CC(=O)OC1N=C(c2ccccc2Cl)c2cc(Br)ccc2N(C)C1=O (stereo not given) | - | - | - | - | - | ?
CCOC(=O)c1ccccc1NC(=O)N(Cc1ccc(CC)cc1)Cc1cn[nH]c1-c1ccc(OC)cc1 | . | . | ? | . | . | 14.6µM
COc1ccc(C(=O)C2CCCN(C3CSCCSC3)C2)c(OC)c1 (stereo not given) | - | - | ? | - | - | 23µM
CCC(=O)Nc1ccccc1 | - | - | - | - | - | -
Cc1cccc(C)c1-n1nnnc1C(c1cccc2ccccc12)N1CCC(n2c(=O)[nH]c3ccccc32)CC1 (stereo not given) | - | - | 14.6µM | - | . | 16.4µM
COc1cc(O)c(C(=O)O)c(-c2cc(O)c(O)cc2C)c1 | - | - | 4.6µM | - | - | 16µM
CC(=O)O[C@@]12CO[C@@H]1C[C@H](O)[C@@]1(C)C(=O)[C@H](O)C3=C(C)[C@@H](OC(=O)[C@H](O)[C@@H](NC(=O)c4ccccc4)c4ccccc4)C[C@@](O)([C@@H](OC(=O)c4ccccc4)C12)C3(C)C (stereo not given in full) | ? | 0.0073µM | 0.0326µM | - | 0.447µM | 0.206µM
CNC(=O)Oc1ccc2c(c1)[C@@]1(C)CCN(C)[C@@H]1N2C | . | . | - | . | . | -
O=C1NC(=O)C(=Cc2c(Cl)cccc2Cl)C(=O)N1 | - | - | 11.6µM | -58.4 | - | 13µM
O=C(CCc1nc(-c2ccccc2F)no1)N1CCC2(CC1)OCCO2 | - | - | - | - | - | ?
CCc1ccc(N2C(=O)NC(=O)C(CCc3ccncc3)(CCc3ccncc3)C2=O)cc1 | - | - | - | - | - | -
CCOC(=O)c1cc2ccccc2n1C1CCN(Cc2ccccc2)CC1 | ? | ? | ? | - | . | 16µM
CCOc1ccc2nc(NC(=O)c3cccn(Cc4ccc(C)cc4)c3=O)sc2c1 | . | . | - | . | . | -
Cc1nc2ccccc2c(=O)n1-c1cccc([N+](=O)[O-])c1 | - | - | - | - | - | -
CN1CCN(c2ccc([N+](=O)[O-])c3no[n+]([O-])c23)CC1 | 4.6µM | 2.9µM | 0.18µM | -101 | - | 0.16µM
O=C1/C(=C/c2cc([N+](=O)[O-])ccc2Cl)N2CCC1CC2 | - | - | 18.4µM | - | - | 16.4µM
C#CCNc1ccncc1S(=O)(=O)NC(=O)NC(C)C | - | - | - | - | - | -
COC(=O)C1=C(c2ccc3ccccc3c2)C[C@@H]2CC[C@H]1N2C(=O)N1CCC(O)CC1 | - | - | ? | - | - | ?
CC1CC2(C)C(=CC1=O)CCC1C3CCC(C)(O)C3(C)CC3OC312 (stereo not given) | - | - | ? | - | - | ?
CC1(C)CN=C(NCc2ccccc2Cl)S1 | - | - | ? | - | . | -
CCn1cc2nc(SCc3cccc(C(F)(F)F)c3)n(Cc3ccc(OC)cc3)c(=O)c2n1 | . | . | 21µM | . | . | 15µM
CC(=NCC1CCCO1)c1c(O)n(-c2ccccc2C)c(=O)[nH]c1=O (stereo not given) | - | - | - | - | - | -
COc1ccc(CNC(=O)Cn2c(=O)nc(-c3ccccc3F)c3cc(Cl)ccc32)cc1 | . | . | 1.5µM | . | . | 2.1µM
